Assay results: PubChem BioAssay AID1259422 (The Scripps Research Institute Molecular Screening Center, 2018)
In all, about 640,000 compounds went through this assay and about 9,300 (1.5%) were called active. Many of the other results were omitted from the sample, so actives are more common in it than they were. Values without a mark were called inactive. Rule as the data show it: active = inhibition above about 32%; inactive = the rest.

Assay: TEAD-YAP interaction inhibition, primary screen, TEAD-YAP interaction inhibitor project, luminescence, HEK-TIYL cells (AID 1259422);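 also: 0% = median of test compound wells and 100% = reference inhibitor wells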
Details: TEAD-Gal4/YAP UAS-luciferase luminescence, at 9.12 µM, stronger effect = higher value
`O=C1C(Nc2ccc(F)c(F)c2)=C(N2CCCCC2)C(=O)c2ccccc21` gave an inhibition of -7.95%. `O=C(Nc1c(C(=O)N2CCC(Cc3ccccc3)CC2)cnn1-c1ccccc1)c1ccco1` gave an inhibition of -7.49%. For `CCOc1ccc(S(=O)(=O)Nc2cc(C)cc(C)c2)cc1`, the inhibition was -1.15%. For `COC(=O)c1ccccc1Nc1c(-c2ccc(C)c(C)c2)c(=O)c1=O`, the inhibition was 5.02%. `COc1cccc(NC(=O)CSc2nc(O)c(C)c(=O)n2-c2ccc(F)cc2)c1` showed an inhibition of -6.67%. `COc1ccccc1C1C(C(=O)N2CCCCC2)=C(C)Nc2nc3ccccc3n21` (stereo not given) gave an inhibition of 1.41%. With `COC(=O)c1ccc(C)c(NC(=O)Nc2cccc(Cl)c2)c1` the inhibition was 7.6%. For `O=C(CSc1nc2ccccc2s1)Nc1ccc(O)c(C(=O)O)c1`, the inhibition was -2.73%. Compound `CCOC(=O)c1c(NC(=O)c2cc(OC)c(OC)c(OC)c2)sc(C(=O)N2CCCC2)c1C` has an inhibition of -7.23%. In the case of `O=C(CSc1cccc2cccnc12)N/N=C/c1cccnc1`, the inhibition was 46.5% (active). Compound `CCOC(=O)C1(CCOc2ccccc2)CCN(Cc2cnn(C(C)C)c2)CC1` has an inhibition of 10.3%. Work on `NC1=NC(=Nc2cc(Cl)cc(Cl)c2)c2ccccc21` yielded an inhibition of -2.03%. `CC(=O)c1ccc(OCC(=O)Nc2c(F)c(F)cc(F)c2F)cc1` gave an inhibition of -0.14%. For `Cc1cccc(N(CC(O)c2ccccc2)S(=O)(=O)c2ccc3c(c2)OCCO3)c1` (stereo not given), the inhibition was 2.94%. `FC(F)(F)c1cccc(-c2ccc(/C=N/Nc3nn[nH]n3)o2)c1` gave an inhibition of 4.88%. For `COc1ccc(C(C)=O)c(OC(=O)Cc2cc(OC)c(OC)c(OC)c2)c1`, the inhibition was 12.9%. Work on `O=[N+]([O-])c1ccc(Cl)c(S(=O)(=O)n2nnc3ccccc32)c1` yielded an inhibition of -1.22%. `FC(F)(F)c1cccc(Nc2ccc(Br)cn2)c1` showed an inhibition of 9.99%. `COCCCNC(=O)/C(C#N)=C/c1ccc(-c2cccc(Cl)c2Cl)o1` showed an inhibition of 1.01%. For `N#CC1=C(N)Oc2ccc3ncccc3c2C1c1ccccc1F` (stereo not given), the inhibition was 50.8% (active). Compound `Cc1ccc(S(=O)(=O)n2nc(C#N)c(C#N)c2N)cc1` has an inhibition of -5.77%. `COc1cccc(-c2cnc3c(Nc4ccc(C(N)=O)cc4)nccn23)c1` gave an inhibition of -21.2%. With `Cn1nc(CC(=O)Nc2ccc(F)c(F)c2)c2ccccc2c1=O` the inhibition was 46.9% (active). Compound `O=C(N/N=C\c1cccc([N+](=O)[O-])c1)c1ccccc1I` has an inhibition of -11.5%. `COc1ccc(C(=O)N/C(=C/c2ccc(Cl)cc2)C(N)=O)cc1` showed an inhibition of -2.4%. Compound `COc1cccc(OC)c1C(=O)Nc1ccc(C)cc1` has an inhibition of -5.7%. For `O=C(Nc1cccc(Cl)c1)Nc1noc2c1COc1ccccc1-2`, the inhibition was -1.02%. For `NC1=NC(=O)/C(=C\c2ccc3ncccc3c2)S1`, the inhibition was 52.6% (active). Work on `O=C(CN1CCOCC1)NCC1(c2ccccc2)CCCC1` yielded an inhibition of 4.7%. `CCOc1ccc(O)c(/C=N/NC(=O)CNc2ccc3ccccc3c2)c1` showed an inhibition of -7.17%. Work on `COc1cc(NC(=O)c2sc3ncn(Cc4ccccc4Cl)c(=O)c3c2C)cc(OC)c1OC` yielded an inhibition of 0.99%. Compound `CC(=O)Nc1ccc(Nc2cc(C)nc(NCc3ccc4c(c3)OCO4)n2)cc1` has an inhibition of 31.4%. Compound `O=C(CNC1=NCCCCC1)c1ccc(-c2ccccc2)cc1` has an inhibition of -23.5%. Work on `CC1=C(C(=O)Nc2nc3ccccc3s2)C(c2ccsc2)C2=C(CCCC2=O)N1` (stereo not given) yielded an inhibition of 12.1%. For `CCOc1cccc(NC(=O)c2ccc(F)c(S(=O)(=O)N(CC)c3cccc(C)c3)c2)c1`, the inhibition was -0.19%. Compound `O=C(NC(=O)c1cccc(F)c1)OC1CCS(=O)(=O)C1` (stereo not given) has an inhibition of -5.15%. For `Cc1cc(N2CCCC2)nc(N2CCN(C(=O)c3ccccc3Cl)CC2)n1`, the inhibition was 33.1% (active). For `COc1ccccc1N1CCN(C(=O)CSc2nc3ccsc3c(=O)n2-c2ccccc2)CC1`, the inhibition was 1.01%. For `COc1cccc(NC(=O)CSc2nnc(-c3ccc(F)cc3)c(-c3ccc(F)cc3)n2)c1`, the inhibition was 16.5%. In the case of `CC(C)[C@@H](CO)Nc1ccc2ncc(-c3ccc(O)cc3)n2n1`, the inhibition was -7.09%. `COc1ccc(C2CC(=O)C3=C(C2)Nc2ccccc2NC3c2cccc(Cl)c2)cc1` (stereo not given) gave an inhibition of 1.54%. In the case of `c1cc(N2CCOCC2)n2ncc(-c3ccc4[nH]ccc4c3)c2n1`, the inhibition was 96.6% (active). `CCOC(=O)c1cccc(NC(=O)Cn2cc3c(n2)CCCCC3)c1` gave an inhibition of 8.83%. For `COc1ccc(OC(C)C(=O)Nc2cccc(Br)c2)cc1` (stereo not given), the inhibition was 5.3%. With `COc1ccc(C(=O)Nc2nc(C)cs2)c(OC)n1` the inhibition was 89.4% (active). `CCn1nnc2c1CCN(CC(O)C(C)(C)C)C2` (stereo not given) showed an inhibition of -9.09%. In the case of `CNC(=O)COC(=O)c1c(Cl)cccc1Cl`, the inhibition was -0.51%. In the case of `COc1cc(C(=O)Nc2ncc(Cc3ccccc3Cl)s2)cc(OC)c1OC`, the inhibition was 57.5% (active). `Cc1ccnc(NC(=O)Cc2ccc(Cl)cc2)n1` showed an inhibition of 0.25%. Compound `COc1cc(OC)cc(-n2nc(C(=O)N3CCN(c4cccc(Cl)c4)CC3)c3ccccc3c2=O)c1` has an inhibition of 9.86%. With `Cc1ccc(N=C2NC(=O)C(Cc3ccccc3Cl)S2)cc1` (stereo not given) the inhibition was 33.1% (active). Work on `Fc1ccc(C2=Nc3ccc(F)cc3C(C3CC3)=NN2)cc1` yielded an inhibition of -2.31%. With `COc1ccccc1-c1cc2nc(C)c(CCC(=O)O)c(C)n2n1` the inhibition was 48.5% (active). With `COc1ccc(OC)c(N/C=C(/C#N)c2nc(-c3ccc(OC)c(OC)c3)cs2)c1` the inhibition was 0.19%. Work on `CCNc1nc(NCCc2ccc(OC)cc2)c2ncn(Cc3ccc(C(F)(F)F)cc3)c2n1` yielded an inhibition of 12.1%. `Cc1ccc(Nc2nc(-c3ccc(Cl)cc3)cs2)cc1` gave an inhibition of -86.7%. Work on `COc1cccc(-n2cc(CN(C)C3CCC(=O)N(Cc4ccccc4F)CC3)cn2)c1` (stereo not given) yielded an inhibition of 8.57%. `Cc1ccc(-c2cnn3c(NCCCN4CCOCC4)ccnc23)cc1C` showed an inhibition of 10.5%. In the case of `COc1cc2nc(Nc3cccc(N(C)C)c3)nc(Nc3cc(OC)c(OC)c(OC)c3)c2cc1OC`, the inhibition was -1.74%. In the case of `O=C(Nc1ccc(Cl)c(S(=O)(=O)c2ccc(Cl)cc2)c1)c1cc(Br)cc(Br)c1O`, the inhibition was -6.46%. `CC(C)(C#N)OC(=O)Nc1cccc(Cl)c1` gave an inhibition of -3.72%. Work on `c1cc(-c2nc3c(c(N4CCCCC4)n2)CNCC3)ccn1` yielded an inhibition of -3.63%. `COc1ccc(-c2nc3c(C#N)c(CC#N)nn3cc2C)cc1F` gave an inhibition of 7.27%. Compound `CC1=NN(c2ccccc2)C(=O)C1Cl` (stereo not given) has an inhibition of 17%. `COc1cc(NC(=O)CC(C)C)c(C(=O)O)cc1OC` gave an inhibition of 12.1%. `Cc1cncn(CC(=O)NCCc2csc(-c3ccccc3)n2)c1=O` showed an inhibition of -3.04%. In the case of `CCCOc1ccc(Cc2c(Cl)nc(SC)nc2NC)cc1`, the inhibition was 35.1% (active). With `Cc1nc2sc(-c3ccccc3)cc2c(=O)o1` the inhibition was 41% (active). Compound `CC(=O)c1cccc(NC(=O)c2nn3c(C(F)(F)F)cc(-c4ccc(Br)cc4)nc3c2Cl)c1` has an inhibition of 2.9%. `N#CCOc1ccc2c(=O)c(Oc3ccc4ccccc4c3)coc2c1` gave an inhibition of 5.86%. In the case of `Cc1ccc2cc(C#N)c(SCC(=O)N3CC(=O)Nc4ccccc43)nc2c1C`, the inhibition was 63.3% (active). With `CNC(=O)c1ccccc1Nc1cc(NC(=O)Cc2ccc([N+](=O)[O-])cc2)ncc1C(F)(F)F` the inhibition was 78.8% (active). With `CC1=C/C(=N\S(=O)(=O)c2ccccc2)C=C(Br)C1=O` the inhibition was -6.31%. Work on `Nc1cccc(-c2nc(NCCO)c3ncn(-c4ccccc4)c3n2)c1` yielded an inhibition of 31.7%. `CCOC(=O)N1CCN(c2cc(NCCO)c3c4c(onc24)-c2ccccc2C3=O)CC1` gave an inhibition of 17.6%. In the case of `c1cncc(Nc2nc(NCc3nc4ccccc4[nH]3)c3ncn(-c4ccsc4)c3n2)c1`, the inhibition was 84.1% (active). Work on `CCCn1c(NCCO)nc2c1c(=O)n(C)c(=O)n2C` yielded an inhibition of 15.2%. Work on `COc1ccc(C(=O)NCC(=O)NNc2ncnc(N)c2[N+](=O)[O-])c(OC)c1` yielded an inhibition of 11.1%. `CN(c1ccc(C(=O)Nc2cc(F)cc(F)c2)cc1[N+](=O)[O-])C1CCCCC1` showed an inhibition of -5.53%. For `CC(=O)c1cccc(NC(=O)c2ncoc2-c2ccc(Cl)cc2)c1`, the inhibition was 2.52%. Compound `N=C1c2ccccc2CN1NC(=O)c1ccccc1-n1cccc1` has an inhibition of 11.5%. `COc1cc(C(=O)NCc2n[nH]c(=S)n2-c2ccccc2)cc(OC)c1OC` gave an inhibition of 3.36%. Work on `Ic1ccc2ncnc(NCc3ccco3)c2c1` yielded an inhibition of 15.7%. With `Cc1cc(/C=C2\Sc3ccccc3N2C)cc(C)[n+]1CCO` the inhibition was 73.5% (active). For `O=C(NCC1CCCN(Cc2cccn2-c2ncccn2)C1)c1n[nH]c2ccccc12` (stereo not given), the inhibition was 33.7% (active). Compound `COc1ccc(S(=O)(=O)NCCCNS(=O)(=O)c2ccc(OC)cc2)cc1` has an inhibition of 5.92%. With `Cc1ccc(N2C(=O)c3cccc4c(Br)c([N+](=O)[O-])cc(c34)C2=O)c(C)c1` the inhibition was 6.15%. With `O=C1NC(=Nc2ccc(F)cc2)S/C1=C\c1ccc(O)c(O)c1` the inhibition was 51.2% (active). In the case of `O=C1c2cc(S(=O)(=O)N3CCCC3)ccc2-c2ccc(S(=O)(=O)N3CCCC3)cc21`, the inhibition was -1.36%. `O=C(NCc1ccc(F)cc1)c1nc2c(nnn2Cc2ccc3c(c2)OCO3)c(=O)[nH]1` gave an inhibition of -15.6%. Work on `NC(=O)c1ccc(-c2nc(NCCO)c3ncn(-c4ccsc4)c3n2)cc1` yielded an inhibition of 18.6%. Work on `CCN(CC)S(=O)(=O)c1ccc(N2CCc3ccccc32)c([N+](=O)[O-])c1` yielded an inhibition of -8.71%. `O=C(Nc1ccc2c(c1)OCCO2)C(=O)Nc1ccc2nc3n(c(=O)c2c1)CCCCC3` showed an inhibition of -4.8%. Work on `CN(C)c1cc(-c2nnc(SCc3ccccn3)n2C)nc(N(C)C)n1` yielded an inhibition of 1.09%. With `CCOc1ccc(/C=C(\C#N)c2nc3ccccc3c(=O)[nH]2)cc1OC` the inhibition was -0.7%.
